The term inhibition denotes the relative decrease from the control value, in per cent.

Hit rate of the full screen: of about 1,200 compounds, about 250 (21%) were called active. The list is a sample of the results. Unmarked numbers belong to inactive results. Rule as the data show it: active = inhibition above about 20%; inactive = the rest.

This note sets out measurements from PubChem BioAssay AID1254 (The Scripps Research Institute Molecular Screening Center, 2008).

Neuropeptide Y receptor type 1 (Homo sapiens), sequence (P25929 whole entry, looked up): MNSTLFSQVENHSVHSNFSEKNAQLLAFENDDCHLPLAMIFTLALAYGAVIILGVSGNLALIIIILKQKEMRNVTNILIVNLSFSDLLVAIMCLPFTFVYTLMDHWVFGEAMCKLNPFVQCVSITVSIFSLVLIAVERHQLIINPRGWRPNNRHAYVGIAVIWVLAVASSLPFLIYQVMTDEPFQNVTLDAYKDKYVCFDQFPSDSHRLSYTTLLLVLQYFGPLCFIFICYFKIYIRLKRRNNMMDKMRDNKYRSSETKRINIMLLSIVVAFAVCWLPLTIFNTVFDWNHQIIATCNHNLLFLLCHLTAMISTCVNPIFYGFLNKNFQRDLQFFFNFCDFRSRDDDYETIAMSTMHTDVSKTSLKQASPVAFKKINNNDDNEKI

This assay has as its target Neuropeptide Y receptor type 1 (Homo sapiens) (UniProt P25929). Nature of the assay: NPY-Y1 receptor antagonists, retest of hits, confirmation, HEK293-CNG cells, membrane potential fluorescence, triplicate (AID 1254).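 Also: 0% = vehicle with agonist plus stimulus and 100% = stimulus alone without agonist.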 The settings on record: cAMP, at 3.6 µM, hits give high values, NPY challenge against isoproterenol-raised cAMP.
As for `O=C(/C=C/c1ccco1)Nc1cccc(-c2nc3ccccc3[nH]2)c1`, the inhibition is 2.58%.

Turning to `COC(=O)c1ccc(COC(=O)c2c(C)nn(Cc3ccccc3Cl)c2Cl)o1`, the inhibition was 7.48%.

Regarding `CC1CN(CCCOc2ccccc2-c2ccccc2)CC(C)O1` (configuration not stated), the inhibition was 2.5%.

In the case of `CCCSc1nc(NCc2ccco2)c2c3c(sc2n1)COC(C)(CC)C3` (configuration not stated), the inhibition is 10.4%.

Regarding `O=C1c2cccnc2C(Nc2ccc(S(=O)(=O)N3CCCCCC3)cc2)N1Cc1ccccc1` (configuration not stated), the inhibition was 0.2%.

Consider `COc1ccc(C(c2nnnn2C2CCCCC2)N2CCN(c3ccccc3F)CC2)cc1` (configuration not stated), for which the inhibition is 15%.

In the case of `CCCCCCCCn1c2c(c(=N)c3c1CCC3)CCCC2`, the inhibition is 64.7% (active).

`O=C(CSc1nnnn1C1CCCC1)Nc1ccc2c(c1)OCCO2`: the inhibition was 10.8%.

With `O=C(CN1CCN(c2ncc(C(F)(F)F)cc2Cl)CC1)Nc1ccc2c(c1)OCO2`, the inhibition is 12.4%.

With `COc1ccc(C(=O)CSc2nnc(COc3ccccc3)n2Cc2ccco2)cc1`, the inhibition is 5.39%.

In the case of `COc1ccc(-c2[nH]nc(-c3ccccc3)c2-c2nc3ccccc3[nH]2)cc1`, the inhibition was 13.6%.

As for `Cc1ccc(/C=N/NC(=O)COc2ccccc2-c2ccccc2)cc1`, the inhibition was 11.6%.

Regarding `O=C(Cc1cccs1)N(CC1CCCO1)C1(C(=O)NC2CCCCC2)CCCCC1` (configuration not stated), the inhibition was 9.42%.

Take `CCOC1CCCCC1NS(=O)(=O)c1ccc(Cl)cc1` (configuration not stated): the inhibition was -0.15%.

On to `CCCCc1c(O)nc2n(c1=O)CCS2`, for which the inhibition is 1.41%.

Take `CC(C)(C)NCc1cc(Br)ccc1OC1CCCC1`: the inhibition was 21.6% (active).

For the molecule `Cc1ccc(SCCC(=O)OCC(=O)Nc2ncc(Cl)cc2Cl)cc1`, the inhibition is 5.19%.

On to `O=C(c1cc(-c2ccc(O)cc2)on1)N1CCCc2ccccc21`, for which the inhibition is 2.54%.

As to `O=C(NCCc1ccc2c(c1)OCCO2)c1cc2ccccc2o1`, the inhibition is 13.2%.

With `CN(C)CCCCCN(C)Cc1cc2ccccc2o1`, the inhibition was 9.51%.

Consider `COc1cc2c(C(=O)N3CCN(C)CC3)c(CSc3ccccc3)n(C)c2cc1Br`, for which the inhibition is 20.6% (active).

`c1ccc(-c2ccccc2OCCN2CCCCC2)cc1`: the inhibition was 4.72%.

Regarding `O=C(CSc1nc2cc3c(cc2c(=O)n1CCC1=CCCCC1)OCO3)NCc1ccco1`, the inhibition was 4.77%.

On to `Cc1nc(-c2ccccc2)sc1C(=O)/C=C/c1ccccc1`, for which the inhibition was 7.83%.

`CCS(=O)(=O)n1nc(-c2ccccc2)nc1SCc1ccccc1`: the inhibition is 13.5%.

As to `c1ccc2c(NC3C4CC5CC(C4)CC3C5)nc(N3CCOCC3)nc2c1` (configuration not stated), the inhibition is 25.2% (active).

Take `CCCC(=O)Nc1nc2ccc(NC(=O)c3c(F)c(F)c(OC)c(F)c3F)cc2s1`: the inhibition is 6.69%.

As for `OCC1(CCc2ccccc2)CCN(Cc2ccc3nsnc3c2)CC1`, the inhibition was 9.69%.

`COc1ccccc1C1C2=C(COC2=O)Nc2cc3c(cc21)OCO3` (configuration not stated): the inhibition is 2.86%.

Consider `COC(=O)C1=C(Nc2ccc(C)cc2)C=C(C)C(C(=O)OC)C1c1ccc(F)cc1` (configuration not stated), for which the inhibition was 19%.

Turning to `Cc1ccc(-c2cc(C(=O)N3CCc4ccccc4C3)no2)cc1`, the inhibition is 10.9%.

On to `Fc1ccc(-c2nnc(CSc3nnc(-c4ccc5c(c4)OCO5)o3)o2)cc1`, for which the inhibition was 10.1%.

On to `COc1ccc(CCN(C(=O)COc2ccccc2)c2nc(-c3ccccc3)cs2)cc1OC`, for which the inhibition was 13.1%.

As to `COC(=O)c1ccc(C(NC(=O)OCc2ccccc2)/C(C)=C/[C@@H](C)C(=O)NCc2ccc(OC)c(OC)c2)cc1` (some centres not stated), the inhibition was 15.9%.

As to `O=S(=O)(O)c1nc2ccccc2n1Cc1ccc(Cl)cc1`, the inhibition was 5.94%.

Take `Cc1ccccc1Nc1scc(-c2ccc(Br)cc2)[n+]1-c1ccccc1C`: the inhibition was 18.4%.

Consider `Cc1ccc(C(=O)N/C(=C/c2ccc(-c3cccc([N+](=O)[O-])c3)o2)C(=O)NCCCN(C)C)cc1`, for which the inhibition is 9.75%.

Regarding `CC(Oc1ccc2ccccc2c1)C(=O)NNC(=S)NC(=O)c1ccco1` (configuration not stated), the inhibition is 10.5%.

For the molecule `COc1ccc(C2Nc3ccccc3C(=O)N2Cc2ccccc2)cc1Cn1nnc2ccccc21` (configuration not stated), the inhibition was 11.8%.

Take `C/C(=N\NC(=S)NCc1ccccc1)c1ccc(Cl)cc1`: the inhibition is 4.98%.

Turning to `Cc1cc(C)c2[nH]c(=O)c(CN(Cc3ccccc3)C(=S)NCCCN(C)C)cc2c1`, the inhibition was 15.2%.

For the molecule `CCCCn1nc(C(=O)N2CCc3ccccc32)c2ccccc2c1=O`, the inhibition was 3.55%.
